# Hit rate of the full screen: of about 310,000 compounds, about 14,000 (4.5%) showed an effect of 50% or more. Effects have a minus sign here. Many of the other results were omitted from the sample, so strong results are more common in it than they were.
# Molecular target: human ether-à-go-go-related gene (hERG) potassium channel (human, UniProt Q12809)
# Experiment: primary screen, population patch clamp on CHO cells stably expressing hERG; higher = less effect of the substance
# 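Further: peak tail current of the secondary pulse compared with the same well before compound.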
# human ether-à-go-go-related gene (hERG) potassium channel, sequence (Q12809 whole entry, looked up): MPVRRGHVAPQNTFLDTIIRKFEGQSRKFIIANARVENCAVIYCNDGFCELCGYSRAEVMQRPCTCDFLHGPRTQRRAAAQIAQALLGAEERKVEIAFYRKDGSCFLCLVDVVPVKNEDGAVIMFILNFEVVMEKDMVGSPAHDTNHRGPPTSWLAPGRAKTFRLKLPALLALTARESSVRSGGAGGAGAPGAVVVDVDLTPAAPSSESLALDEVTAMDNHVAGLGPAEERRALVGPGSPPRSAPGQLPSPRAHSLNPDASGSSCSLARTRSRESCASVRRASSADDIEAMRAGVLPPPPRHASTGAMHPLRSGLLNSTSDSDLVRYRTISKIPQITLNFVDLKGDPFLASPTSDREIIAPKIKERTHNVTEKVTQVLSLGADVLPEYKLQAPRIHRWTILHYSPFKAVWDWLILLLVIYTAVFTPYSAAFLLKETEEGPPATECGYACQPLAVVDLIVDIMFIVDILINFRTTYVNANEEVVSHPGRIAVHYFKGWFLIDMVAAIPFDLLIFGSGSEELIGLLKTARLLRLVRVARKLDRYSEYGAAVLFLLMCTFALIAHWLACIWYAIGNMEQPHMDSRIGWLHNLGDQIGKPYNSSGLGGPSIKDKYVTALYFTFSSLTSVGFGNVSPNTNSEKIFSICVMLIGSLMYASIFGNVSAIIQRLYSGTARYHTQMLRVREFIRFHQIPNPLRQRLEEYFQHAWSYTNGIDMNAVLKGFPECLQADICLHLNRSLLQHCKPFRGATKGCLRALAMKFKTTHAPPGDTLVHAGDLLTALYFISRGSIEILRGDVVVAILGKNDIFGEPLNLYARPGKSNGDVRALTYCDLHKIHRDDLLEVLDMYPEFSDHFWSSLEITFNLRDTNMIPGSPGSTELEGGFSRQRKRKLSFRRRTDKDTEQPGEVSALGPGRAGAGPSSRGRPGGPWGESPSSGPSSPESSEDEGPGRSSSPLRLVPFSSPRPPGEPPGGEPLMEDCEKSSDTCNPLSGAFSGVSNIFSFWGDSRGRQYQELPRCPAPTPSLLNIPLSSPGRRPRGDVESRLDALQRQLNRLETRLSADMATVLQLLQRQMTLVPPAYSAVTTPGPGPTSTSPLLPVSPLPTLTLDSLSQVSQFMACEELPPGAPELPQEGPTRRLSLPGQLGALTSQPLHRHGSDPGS
row,Structure (SMILES),"hERG current change (%, negative = inhibition) at 10uM"
1,CCOC(=O)C1C(=O)NC(N2CCN(CC)CC2)=NC1c1ccccc1 (stereo not drawn),16.8%
2,CCN(CC)CCCN=C(C)C1=C(O)c2ccccc2C1=O,-41.2%
3,O=C(Cc1cn(-c2ccccc2)nc1-c1ccccc1)N1CCCCC1,-18.3%
4,Brc1ccc(-c2nnc3sc(CN4CCN(c5ccccc5)CC4)cn23)cc1,-1.83%
5,Cc1cc(NC(=O)Cn2nnc(-c3ccccc3N)n2)no1,11.8%
6,Cc1cccc(NS(=O)(=O)c2c(C)nc3scc(C)n3c2=O)c1,-65.2%
7,Cn1cccc1-c1nc2ccccc2n1C,-1.23%
8,COc1ccc(-n2nc(C(=O)NCC(=O)NCCN(C)C)c3ccccc3c2=O)cc1,10.7%
9,COc1cc(CN(C)CC2CCCN(CCc3ccc(F)cc3)C2)c(Cl)cc1O (stereo not drawn),-30%
10,CCOC(=O)C1CCCNC1=O (stereo not drawn),14.8%
11,Cc1cc(N2CCN(c3ccccc3)CC2)nc(N)n1.Cl,-42.9%
12,CC1(C)CC(=O)c2c(O)cc(OCC(=O)Nc3ccc(CCO)cc3)cc2O1,-21.4%
13,CCn1cc(Br)c(C(=O)Nc2ccc(Cl)cc2Cl)n1,7.24%
14,O=C(NCCN1CCOCC1)c1ccc(F)cc1,1.66%
15,N#Cc1ccc(CN2CCN(C(=O)c3cccc(S(=O)(=O)N4CCCCCC4)c3)CC2)cc1,-75.8%
16,CCNC(=O)CC1C(=O)N(c2cccc(C)c2)C(=O)N1CCC(C)C (stereo not drawn),-75%
17,O=C(COC(=O)CCC1CCCC1)Nc1ccc(Cl)cn1,15.2%
18,CCOC(=O)N1CCN(S(=O)(=O)c2ccc3c4c(cccc24)C(=O)N3)CC1,-14.5%
19,Cc1c(-c2ccccc2)nc2ccccc2c1C(=O)Oc1ccc([N+](=O)[O-])cc1,-21.6%
20,CCN(CC)S(=O)(=O)c1cccc(C(=O)OC2CC(C)OC2=O)c1 (stereo not drawn),12.7%
21,O=C(N/N=C/c1ccc(Cl)cc1Cl)C(=O)NC1CC1,17.4%

row,Structure (SMILES),"hERG current change (%, negative = inhibition) at 10uM"
1,COc1ccc(S(=O)(=O)c2c(O)c3ccc(C(=O)Nc4ccccc4F)cc3[nH]c2=O)cc1,-0.579%
2,COc1ccccc1N(C(=O)c1csnn1)C(C(=O)NC1CCCC1)c1ccccc1 (stereo not drawn),-1.69%
3,Cc1csc(NC(=O)CSc2nnc(-c3ccco3)n2C)n1,-31.6%
4,CC(=O)Nc1cccc(NC(=O)CSc2nccn2Cc2ccc(F)cc2)c1,0.742%
5,Cc1nn(C)c(C)c1S(=O)(=O)N(CC(=O)NCCCOC(C)C)c1ccc(C(C)C)cc1,-69.6%
6,COc1ccc(CNc2nc3ccccc3n2CCN2CCOCC2)cc1,-64.6%
7,CC1(C)NC(=O)N(CC(O)COc2ccccc2C(=O)Nc2ccccc2)C1=O (stereo not drawn),-6.2%
8,N#Cc1ccc(C23CC4(C2)[C@H](CN(Cc2ccc(C(F)(F)F)cc2)[C@@H]4c2ccccc2)C3c2ccccc2)cc1 (stereo partly drawn),13.5%
9,CN1C(C(=O)NCc2ccco2)CC2Cn3c(nc4ccccc43)C21 (stereo not drawn),10.3%
10,COC(=O)/C(=C\Nc1ccccc1N)c1ncc(C(F)(F)F)cc1Cl,3.74%
11,COc1ccccc1N1CCN(C(=O)CCNS(=O)(=O)c2ccc(Br)s2)CC1,-31.3%
12,Cc1cc(NC(=O)CSc2nc(=O)n(CCCN(C)C)c3c2CCCC3)no1,-7.06%
13,COCc1cc(CN2CCN(CCc3ccccc3)C(CCO)C2)ccc1OC (stereo not drawn),-56.9%
14,COc1cc(C(=O)OC(C)CN2CCCC2)cc(OC)c1OC.Cl (stereo not drawn),-12.2%
15,CSc1ccc(N2CCN(CCCNC(=O)Nc3ccccc3F)CC2)cc1,-49.1%
16,CCN(CC(=O)NC1CCS(=O)(=O)C1)S(=O)(=O)c1ccccc1 (stereo not drawn),7.7%
17,O=C(OCC(=O)N1CCCCC1)c1ccc2c(c1)C(=O)N(Cc1ccco1)C2=O,-28%
18,CC(NC(=O)C1CCCN(S(=O)(=O)c2cccs2)C1)c1ccccc1 (stereo not drawn),6.73%
19,O=C(NCc1cccc(Cl)c1)c1ccc(CS(=O)Cc2ccc(Cl)cc2)o1 (stereo not drawn),-62.1%
20,O=C(Nc1ccccc1)c1ccc2c(c1)OCCCO2,-10.7%
21,O=C(CCC(=O)N1CCN(S(=O)(=O)c2ccccc2)CC1)NC1CCCc2ccccc21 (stereo not drawn),-13.5%

# Reference: publication PMC4336329 (PLoS ONE, 2015)
